PubChem BioAssay AID602292 (National Center for Advancing Translational Sciences (NCATS), 2012)
Hit rate of the full screen: of about 1,300 compounds, about 380 (29%) were called active. About 37% were inconclusive and are not listed. Calls come from the whole dose curve; as a rule, active = well fitted inhibition curve with a large enough effect; inconclusive = small, poorly fitted or top-dose-only effect; inactive = flat fitted curve, though single readings scatter. The list shows a part of the results. Entries that show only a call come without a potency.

Each molecule was assayed against Thyrotropin receptor (Homo sapiens) (UniProt P16473) (assay: qHTS for antagonists of the Thyroid Stimulation Hormone Receptor: Hit Validation in Primary Screen). Settings: TSHR-expressing cells, cAMP antagonist mode; series mostly up to 58 µM.
Thyrotropin receptor (Homo sapiens), sequence (P16473 whole entry, looked up): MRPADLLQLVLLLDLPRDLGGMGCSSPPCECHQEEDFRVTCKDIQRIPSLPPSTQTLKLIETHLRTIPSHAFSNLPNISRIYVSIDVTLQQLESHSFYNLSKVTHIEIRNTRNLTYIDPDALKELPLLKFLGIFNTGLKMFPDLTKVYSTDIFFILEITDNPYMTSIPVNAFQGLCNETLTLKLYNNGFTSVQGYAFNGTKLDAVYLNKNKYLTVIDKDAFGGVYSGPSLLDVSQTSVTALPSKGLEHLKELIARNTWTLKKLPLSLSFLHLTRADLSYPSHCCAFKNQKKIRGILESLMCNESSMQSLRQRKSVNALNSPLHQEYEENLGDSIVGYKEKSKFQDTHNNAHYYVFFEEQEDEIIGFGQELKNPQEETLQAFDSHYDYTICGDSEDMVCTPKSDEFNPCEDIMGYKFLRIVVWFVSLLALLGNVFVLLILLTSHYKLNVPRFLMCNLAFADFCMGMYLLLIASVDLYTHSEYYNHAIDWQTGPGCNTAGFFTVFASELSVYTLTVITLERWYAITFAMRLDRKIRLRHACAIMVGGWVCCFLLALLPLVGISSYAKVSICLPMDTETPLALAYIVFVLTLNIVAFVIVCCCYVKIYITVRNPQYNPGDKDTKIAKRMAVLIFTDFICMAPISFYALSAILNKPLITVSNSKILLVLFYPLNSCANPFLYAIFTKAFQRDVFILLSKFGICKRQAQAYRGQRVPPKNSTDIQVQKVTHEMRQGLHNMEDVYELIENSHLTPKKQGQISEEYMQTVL
Summary of the method: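 TSHR-expressing cells were pretreated with compound, then stimulated with TSH at EC80 (4nM final) for 2 hours at 37 deg C. Cellular cAMP measured by competitive HTRF (anti-cAMP cryptate, cAMP-d2) after 30 min at room temperature.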
Note: nearly all actives have a fitted effect of over 80% in size.
Potency is the fitted concentration of half-maximal effect.

Compound | Potency
Cc1ccccc1C(=O)Nc1nnc(SCC(=O)NC2CC2)s1 | inactive
COc1ccccc1CNC(=O)CSc1nc(N)c(C#N)c(-c2cccs2)c1C#N | 37.9 µM (active)
O=C(CSc1nnc(NC(=O)c2cccc(Br)c2)s1)NCC1CCCO1 (centres undefined) | inactive
COc1ccc(/C=C2\CC/C(=C\c3ccc(OC)c(OC)c3)C2=O)cc1OC | 19 µM (active)
CC(=O)N(C1=C(Cl)C(=O)c2ccccc2C1=O)C1CCCCC1 | 30.1 µM (active)
Cc1cc2c(NCCc3ccccc3)ncnc2s1 | 23.9 µM (active)
COc1ccc(C(C(=O)NC(C)(C)C)N(CCc2ccccc2)C(=O)CCC(=O)Nc2cc(C)on2)cc1 (centres undefined) | inactive
COc1cccc(CN(C)C(=O)c2ccc(Oc3ccccc3)cc2)c1OC | 37.9 µM (active)
CCS(=O)(=O)c1ncc(Cl)c(C(=O)Nc2ccc(S(=O)(=O)N(C)c3ccccc3)cc2)n1 | 19 µM (active)
Cc1cc2nc(SCCOC(=O)Nc3ccc(Cl)cc3)nc(C)c2cc1C | inactive
Cc1cc(C)cc(N=C2NC(=O)CS2)c1 | inactive
Cc1cccc(CC(=O)NCC(=O)NCc2cc(=O)n(C)c(=O)n2C)c1 | inactive
CCOP(=O)(Cc1ccc(C(C)(C)CC(C)=O)o1)OCC | inactive
CCc1ccc(/C=C/C(=O)c2cc(Br)ccc(=O)c2O)cc1 | 9.53 µM (active)
O=C(c1ccc2c(c1)N(Cc1ccccc1)C(=O)c1ccccc1S2)N1CCCC1 | inactive
Cn1c(N=Nc2ccc(N3CCOCC3)cc2)[n+](C)c2ccccc21 | 12 µM (active)
O=C(Nc1nnc(C2CC2)s1)c1ccc(Cl)c(S(=O)(=O)N2CCc3ccccc3C2)c1 | 3.79 µM (active)
O=C(O)c1cccc(NC2=C(Cl)C(=O)c3ccccc3C2=O)c1 | 23.9 µM (active)
COc1ccc(C(NC(=O)c2c(F)c(F)c(F)c(F)c2F)c2ccccc2)cc1 (centres undefined) | 26.9 µM (active)
COc1ccc(-n2nc(C(=O)NCC(=O)NCCCN3CCN(C)CC3)c3ccccc3c2=O)cc1 | inactive
O=C(Nc1ccc(Cl)c(Cl)c1)c1cccc(S(=O)(=O)NCc2cccnc2)c1 | 13.5 µM (active)
C=CCN(c1ccccc1)S(=O)(=O)c1ccc2[nH]cc(C(=O)NCCOC)c(=O)c2c1 | inactive
CC(C)C1Nc2c(O)cc(Cl)c([N+](=O)[O-])c2C2C=CCC21 (centres undefined) | 8.49 µM (active)
CSc1ccccc1OCc1cc(C(=O)NC2CCc3ccccc32)no1 (centres undefined) | inactive
COc1ccc(NC(=S)N(CCCN2CCOCC2)C(C)c2cc3cccc(OC)c3o2)cc1 (centres undefined) | inactive

Compound | Potency
O=C(COCc1cc(-c2cccs2)on1)NC1CCCCC1 | inactive
COc1ccc(-c2csc3ncn(Cc4ccccc4)c(=O)c23)cc1 | inactive
Cc1ccc(Nc2cc(C)nc3ccc(C)cc23)cc1 | inactive
Cc1c(C(=O)OC/C(O)=C(\C#N)c2nc3ccccc3[nH]2)oc2ccc(Br)cc12 | inactive
CCCCCCSc1ccc(-c2nc3ccc(Cl)cn3c2NCCCC)cc1OC | inactive
Cc1ccc(S(=O)(=O)/N=C2/NC(=O)/C(=C\c3cc(Br)cc(Br)c3O)S2)cc1 | 15.1 µM (active)
O=C(NC(=S)Nc1ccc(C(=O)N2CCOCC2)cc1)c1ccc([N+](=O)[O-])cc1 | inactive
CCOC(=O)Cc1csc(NC(=O)COc2ccc(N(C)S(=O)(=O)c3cccs3)cc2)n1 | 23.9 µM (active)
COC(CNC(=O)c1ccc(Cn2c(=S)[nH]c3cc4c(cc3c2=O)OCO4)cc1)OC | inactive
COc1ccc(Nc2ccc([N+](=O)[O-])c3nonc23)c(OC)c1 | inactive
COc1cc(C(=O)NCCNC(=O)c2cnccn2)cc(OC)c1OC | inactive
CCOC(=O)C1C(c2cc(OC)c(OC)c(OC)c2)NC(=S)NC1(O)C(F)(F)F (centres undefined) | inactive
COc1cc(OC)c(NC(=O)Cn2cnc3sc(C)c(S(=O)(=O)N4CCOCC4)c3c2=O)cc1Cl | inactive
COC(=O)c1cc(-c2c[nH]c3ccccc23)n[nH]1 | inactive
Cc1ccc(S(=O)(=O)N2CCOCC2)cc1N/N=C(\C#N)c1nc2ccccc2[nH]1 | inactive
O=C(CSc1ncnc2ccccc12)c1ccc2c(c1)OCCO2 | 26.9 µM (active)
CC(C)Oc1ccc(C(=O)Nc2ccc(Cl)c(S(=O)(=O)Nc3ccc(Cl)cc3)c2)cc1 | 21.3 µM (active)
CCOC(=O)C1=C(C)Nc2ccccc2N=C1NC(=O)c1cc(C)on1 | inactive
Cc1c(C(=O)Nc2ccc3c(c2)OCCO3)sc2nc(-c3ccccc3)cn12 | 30.1 µM (active)
CC1CN(C(=O)CCn2c(=O)oc3ccccc32)CC(C)O1 (centres undefined) | inactive
CCCN1CCN(CCCNC(=O)Cn2nc(C)n3c(cc4cc(OC)ccc43)c2=O)CC1 | inactive
COc1ccc(/C=N/NC(=O)c2ccoc2C)cc1COc1c(C)cccc1C | 12 µM (active)
S=C(Nc1ccc(Oc2ccccc2)cc1)NC1CCCCCC1 | 12 µM (active)
O=C(/C=C/c1ccc(OCCCF)cc1)Nc1ccnc(-c2ccncc2)n1 | inactive
Cc1cc(C)c(C2=NOC3C4CCC(C4)C23)c(C)c1 (centres undefined) | inactive

Compound | Potency
C=CCC1(CC=C)CCCN1C(=O)c1cc(COc2ccc(C)nc2)on1 | 15.1 µM (active)
CSc1nc(N)nc(SCC(=O)Nc2ccc(Cl)cc2)c1C#N | 30.1 µM (active)
Cc1ccc(/C=C/C(=O)Nc2ccc(Oc3ccccc3)cc2)o1 | 23.9 µM (active)
N#C/C(=N/Nc1ccc(OC(F)(F)F)cc1)C(N)=S | 6.01 µM (active)
Cc1nc2ccccc2n1CCOc1ccccc1 | inactive
COc1cc(NC(=O)C(C)C)ccc1NC(=O)c1ccco1 | inactive
CC1CCN(CCCNC(=O)CN2C(=O)CSc3ccc(S(=O)(=O)N4CCOCC4)cc32)CC1 | inactive
CCOc1ccc(-n2c(SCC(=O)Nc3cc(C)on3)nc3c(c2=O)SCC3)cc1 | inactive
CN(C)S(=O)(=O)Oc1cccc(C(=O)Nc2ccc(Cl)c(Cl)c2)c1 | 26.9 µM (active)
COC(=O)[C@H]1[C@H]2C[C@@H]3c4[nH]c5cc(OC)ccc5c4CCN3C[C@H]2C[C@@H](OC(=O)/C=C/c2cc(OC)c(OC)c(OC)c2)[C@@H]1OC | inactive
CN(C)c1ccc(/C=C/c2ccc3c4ccccc4ccc3[n+]2-c2ccccc2)cc1 | 23.9 µM (active)
COc1cc([N+](=O)[O-])cc(/C=C2/SC(=S)N(Cc3ccccc3)C2=O)c1O | 10.7 µM (active)
Cn1c(=O)c([N+](=O)[O-])c(Cl)c2ccccc21 | 30.1 µM (active)
COc1ccc(N2C(=O)NC(NS(=O)(=O)c3ccc(Cl)cc3)(C(F)(F)F)C2=O)cc1 (centres undefined) | inactive
CC(C)S(=O)(=O)C1=NSC2=NC(=O)/C(=C\c3ccc(-c4ccccc4)o3)C(=N)N21 | 3.79 µM (active)
Cn1c(CNC(=O)c2ccc(Cl)cc2)nnc1SCC(=O)NC1CCCC1 | inactive
O=C(CCC(=O)Nc1ccccc1)N/N=C/c1ccncc1 | inactive
Cc1ccc(CCC(=O)NCc2ccccc2)o1 | inactive
O=C(N[C@H]1C/C=C\C(c2ccc(F)cc2)N(Cc2ccccc2)C(=O)C1)OCC1c2ccccc2-c2ccccc21 (some centres undefined) | inactive
CC(=O)N/C(=C\c1ccc(Cl)cc1)C(=O)O | inactive
CCCCN1C(=O)c2ccc(C(=O)Nc3ccc(C)c(S(=O)(=O)N(C)C)c3)cc2C1=O | 23.9 µM (active)
Cc1ccc(-c2nnc(SCC(=O)NC3CCCC3)n2C)cc1 | inactive
O=C(O)c1ccccc1NS(=O)(=O)c1cccc(-n2sc3ccccc3c2=O)c1 | 23.9 µM (active)
O=c1nc(/C=C/c2ccccc2C(F)(F)F)cc(C(F)(F)F)[nH]1 | inactive
COc1ccc(CNC(=O)C(C)OC(=O)c2cccs2)cc1 (centres undefined) | inactive

Compound | Potency
Cc1ccc(S(=O)(=O)N2CCCC(C(=O)NC3CCCC3)C2)cc1Cl (centres undefined) | inactive
N#C/C(=N\Nc1ccc(S(=O)(=O)N2CCc3ccccc32)cc1)C(N)=S | 9.53 µM (active)
Cc1nn(Cc2ccccc2)c(C)c1NC(=O)c1noc2c1CCc1ccccc1-2 | 37.9 µM (active)
N#Cc1ccc(Nc2nc(-c3ccc(O)cc3O)cs2)cc1C(F)(F)F | 23.9 µM (active)
CCN(C(=O)CN1C(=O)COc2ccc(S(=O)(=O)N3CCOCC3)cc21)c1ccc(OC)cc1 | inactive
Clc1ccc(CSc2nnc(CNc3cccc(Cl)c3)o2)cc1 | 23.9 µM (active)
COc1cccc(OC)c1C(=O)Nc1sc2c(c1C#N)CCC2 | inactive
CC(C)N(Cc1ccccc1)C(=O)COC(=O)c1cnc(Cl)c(Cl)c1 | 23.9 µM (active)
CCOC(=O)Cn1c(=NC(=O)CSC(C)=O)sc2ccccc21 | inactive
CCn1nc([N+](=O)[O-])c(C(C#N)c2nc3cc(C(F)(F)F)ccc3s2)c(Cl)c1=O (centres undefined) | 2.69 µM (active)
CCN(c1cccc(C)c1)S(=O)(=O)c1cn(CC(=O)OC)c2ccc([N+](=O)[O-])cc12 | inactive
CCOc1ccc(N(CC(=O)NCc2ccc(F)cc2)C(=O)CCC(=O)Nc2nccs2)cc1 | inactive
C=C(C)C(=O)OCC(O)COc1ccc(C(C)(C)c2ccc(OCC(O)COC(=O)C(=C)C)cc2)cc1 (centres undefined) | 21.3 µM (active)
O=C(N=C1SC2CS(=O)(=O)CC2N1c1ccc(F)cc1)C1CC1 (centres undefined) | inactive
CCN(CC)S(=O)(=O)c1cccc(C(=O)Nc2nc3cc4c(cc3s2)OCCO4)c1 | 21.3 µM (active)
COc1cc(NC(=O)c2cc3ccccc3cc2O)c(OC)cc1Cl | 10.7 µM (active)
O=[N+]([O-])c1cc(Br)c(O)c(/C=N/Nc2nc3ccccc3s2)c1 | 2.39 µM (active)
COc1ccc(NS(=O)(=O)c2cn(C)cn2)cc1Cl | inactive
CCn1nc(C)c(NC(=O)/C=C/c2ccc(OC)c(COc3ccc(Br)cc3)c2)c1C | inactive
COCCNc1oc(Cc2cccc3ccccc23)nc1C#N | inactive
O=S(=O)(Nc1cccc(-c2ccc(N3CCCCCC3)nn2)c1)c1ccc(F)cc1 | inactive
N#Cc1c(SCc2c(Cl)cccc2Cl)nc(N)[nH]c1=S | 19 µM (active)
CCc1ccc(-c2cc(C)no2)cc1S(=O)(=O)N1CCN(c2ccccn2)CC1 | 30.1 µM (active)
O=C(Nc1cccc(S(=O)(=O)Nc2ccc(Cl)cc2)c1)c1ccc2c(c1)OCCO2 | 16.9 µM (active)
